Rows were chosen to be rich in hits. Some 12% of all compounds tested hit in one or more screens of this group.
CHX counter: counter-screen hit for Shiga toxin inhibitors, cycloheximide | cell reporter, cycloheximide protein synthesis inhibition counterscreen | max response, % | 300,000 tested, 12% active; in the data active means max response mostly above about 13%, no sharp cut-off; inactive means mostly below about 14%; further: read at 38.3 µM for the half of the compounds with a filed dose
FMDV antiviral: antivirals against foot and mouth disease virus; FMDV antiviral cell-based qHTS; Potency, µM (top dose mostly 57.9 µM), actives largely listed as inhibitors; AID 1159524; 410,000 tested, 1.2% active; calls by dose curve; tested in HEK293T cells; further: read-out not given here; nearly all actives have a fitted effect of over 45% in size
Shiga toxin inh: inhibitors of Shiga toxin in Vero cells; Vero cells, Shiga toxin protein synthesis inhibition reporter; inhibition, % at 38.7 µM; 290,000 tested, 9.2% active; AID 2315; in the data active means inhibition mostly above about 28%, no sharp cut-off; inactive means mostly below about 43%
Sm TGR block: S. mansoni TGR enzyme inhibition; Potency, µM (series often up to 114 µM), actives largely listed as inhibitors; purified TGR, DTNB reduction, TNB absorbance 405 nm; 360,000 tested, 3% active; active means well fitted inhibition curve with a large enough effect; inconclusive means small, poorly fitted or top-dose-only effect; inactive means no such curve, though single readings can be large or run the other way; further: nearly all actives have a fitted effect of over 60% in size
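TGR 20 nM + NADPH 100 uM (dispensed conc.), cpd preinc 15 min RT; start with NADPH (500 uM addition) then DTNB (15 mM addition). Kinetic TNB absorbance, 405 nm filter. Four-parameter Hill fit across titration.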
Large screens that a line does not name were inactive.

O=C(O)CCc1ccc(-c2ccccc2)o1	CHX counter 15.3, Sm TGR block 1.41µM
COc1cccc(/C=N/NC(=O)c2cnccn2)c1OC	CHX counter 17, Shiga toxin inh 50
Cc1cccc(N2CCN(C(=O)Cn3ncc4c3-c3ccccc3OC4)CC2)c1C	FMDV antiviral inconclusive (no result: CHX counter, Shiga toxin inh)
O=C(c1ccc(C(=O)N2CCOCC2)nc1)N1CCOCC1	none
O=C(NCc1ccc(Cl)cc1)c1cnc2sc(N3CCCCCC3)nn2c1=O	none (no result: CHX counter, Shiga toxin inh)
CC(C)Cn1c(=O)c2ccccc2n2c(CCC(=O)Nc3cccc(Cl)c3)nnc12	none (no result: CHX counter, Shiga toxin inh)
Cc1csc(NC(=O)c2cnccn2)n1	CHX counter 45
CCOC(=O)c1c(-c2ccc(C)o2)csc1NC(=O)CN1CCN(CC)CC1	Sm TGR block 50µM (no result: FMDV antiviral)
Cc1nc2ccc(S(=O)(=O)Nc3cccc(-c4nc5cccnc5s4)c3C)cc2s1	FMDV antiviral inconclusive
COC(=O)c1ccc(NC(=O)Nc2ccc(F)c(Cl)c2)cc1	CHX counter 28, Shiga toxin inh 49
CCOC(=O)N1CCC(NC(=O)c2ccc(N3CCC4(CC3)OCCO4)c([N+](=O)[O-])c2)CC1	FMDV antiviral 25µM
Cc1nc2ccc(S(=O)(=O)NCC(=O)Nc3ccc(F)cc3)cc2s1	none
Cc1nnc(NC(=O)c2cc3n(n2)C(C(F)(F)F)CC(C2CC2)N3)s1 (stereo not given)	none
C#C[C@]1(O)CC[C@H]2[C@@H]3CCC4=Cc5oncc5C[C@]4(C)[C@H]3CC[C@@]21C	FMDV antiviral 40µM (no result: CHX counter, Shiga toxin inh, Sm TGR block)
Cc1cccc(-c2cc3nc(-c4ccccc4)cc(=O)n3[nH]2)c1	CHX counter 21.3
O=C(O)c1ccccc1-c1ccccc1C(=O)Nc1ccc(F)cc1	none
COc1cc(C2CC(=O)Nc3ccc4ccccc4c32)ccc1OC(=O)C(C)C (stereo not given)	none (no result: CHX counter, Shiga toxin inh)
COc1ccc(/C=N/NC(=O)c2cccnc2)cc1O	CHX counter 18.9 (no result: Shiga toxin inh)
Cc1cc2nc(-c3cc(N4CCOCC4)ccc3[N+](=O)[O-])ccn2n1	none
COc1ccc2oc(=O)c(C(=O)Nc3ccccc3O)cc2c1	CHX counter 36
COc1ccc(C(=O)c2c(C(F)(F)F)oc3c2C(=O)c2ccccc2C3=O)cc1OC	FMDV antiviral 10µM
CC1CCN(S(=O)(=O)c2cc(C(=O)Nc3ccc(Br)cc3F)n(C)c2)CC1	none (no result: CHX counter, Shiga toxin inh)
COC(=O)C(C)N1C(=O)S/C(=C/c2cc(C)n(C(C)C)c2C)C1=O (stereo not given)	CHX counter 38, Shiga toxin inh 106
COc1ccc2nc(S(=O)Cc3ncc(C)c(OC)c3C)[nH]c2c1 (stereo not given)	none
COc1ccc(-c2nc3sc(CCNC(=O)C(=O)Nc4ccc(C)c(C)c4)c(C)n3n2)cc1	none (no result: CHX counter, Shiga toxin inh)
COc1ccc(CN2CCOc3ccc(CN4CCCCC4CO)cc3C2)c(OC)c1 (stereo not given)	none (no result: CHX counter, Shiga toxin inh, Sm TGR block)
COc1ccccc1NC(=O)Nc1nc(CC(=O)N2CCN(c3ccccc3OC)CC2)cs1	FMDV antiviral 28.2µM (no result: CHX counter, Shiga toxin inh)
CCOc1ccccc1NC(=O)N(Cc1ccc(F)cc1)C1CCN(CC)CC1	none (no result: CHX counter, Shiga toxin inh)
O=C(Nc1nc2ccc(Br)cc2s1)c1ccco1	CHX counter 30 (no result: Shiga toxin inh)
O=C(COC(=O)c1c(F)cccc1Cl)NC1CCCC1	CHX counter 51, Shiga toxin inh 110
O=c1c2sccc2nc(SCc2cc(=O)n3cc(Br)ccc3n2)n1Cc1ccccn1	CHX counter 26.4, Shiga toxin inh 93.0
Cc1cccc(C(=O)Nc2nnc(-c3ccc(C(C)(C)C)cc3)s2)c1	CHX counter 19
Cc1oc(-c2cc(F)ccc2F)nc1CN1CCC(C(=O)N2CCOCC2)CC1	none
O=C(NC(=S)Nc1ccccc1O)c1ccccc1Cl	CHX counter 43.9, Shiga toxin inh 77.3 (no result: Sm TGR block)
Cn1nnnc1SCc1nnc(-c2ccc(Cl)cc2)o1	CHX counter 29, Shiga toxin inh 56
COc1ccc(N(CC(=O)Nc2ccc(C(N)=O)cc2)S(=O)(=O)c2ccc(C)c([N+](=O)[O-])c2)cc1	none
O=C(NC1CCCCC1)c1ccc(CSc2nc3cccnc3n2Cc2cccc(F)c2)cc1	FMDV antiviral inconclusive (no result: CHX counter, Shiga toxin inh)
Oc1cccnc1SCc1ccccc1	Sm TGR block inconclusive (no result: CHX counter, Shiga toxin inh)
Cc1ccc(-c2csc(NC(=S)NC(=O)/C=C/c3ccco3)n2)cc1	none
N#C/C(=N\Nc1cccc(F)c1)C(=N)N1CCCCCC1	CHX counter 26, Shiga toxin inh 41
Cc1cc(SCc2ccc(Br)cc2)nc(=O)[nH]1	CHX counter 40
COc1ccc(-c2cn(Cc3cccc(OC)c3)nn2)cc1	CHX counter 29, Shiga toxin inh 82
Cc1c(C)c2ccc(O[C@@H]3O[C@H](CO)[C@H](O)[C@H](O)[C@H]3O)cc2oc1=O	none
CC(=O)c1ccc(Nc2cc(C)nc3c(C)cccc23)cc1	none
